# Experimental data as given in the supplement of paper PMC4466140.
# Legend:
# Experiment in all cases: SPOT peptide array binding signal intensity (averaged, normalized) (arbitrary units (background-subtracted, floor 0; scale differs between SH3 domains)); higher = stronger binding of the SH3 domain to the peptide
# AgAbp1 = target: AgAbp1
# In short: (§1)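 GST-fused SH3 domains from four yeast species were expressed in E. coli BL21(DE3), purified on glutathione Sepharose and incubated at 10 μg/ml overnight at 4°C in TBS-based blocking buffer on cellulose membranes carrying synthetic 15-mer peptides, with cysteines replaced by serines. Bound protein was detected with anti-GST antibody, an HRP anti-mouse secondary and luminol, then imaged and quantified with Genespotter. Binding signal is the normalized, background-subtracted spot intensity averaged over replicates, in arbitrary units that differ between domains.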
# AgBbc1 = target: AgBbc1
# In short: as §1
# AgBem1-D1 = target: AgBem1-D1
# In short: as §1
# AgBzz1-D1 = target: AgBzz1-D1
# In short: as §1
# AgBzz1-D2 = target: AgBzz1-D2
# In short: as §1
# AgCyk3 = target: AgCyk3
# In short: as §1
# AgFus1 = target: AgFus1
# In short: as §1
# AgHof1 = target: AgHof1
# In short: as §1
# AgHse1 = target: AgHse1
# In short: as §1
# AgLsb1 = target: AgLsb1
# In short: as §1
# AgLsb4 = target: AgLsb4
# In short: as §1
# AgMyo5 = target: AgMyo5
# In short: as §1
# AgNbp2 = target: AgNbp2
# In short: as §1
# AgRvs167 = target: AgRvs167
# In short: as §1
# AgSho1 = target: AgSho1
# In short: as §1
# AgSla1-D1-D2 = target: AgSla1-D1-D2
# In short: as §1
# AgSla1-D3 = target: AgSla1-D3
# In short: as §1
# CaAbp1-D1 = target: CaAbp1-D1
# In short: as §1
# CaAbp1-D2 = target: CaAbp1-D2
# In short: as §1
# CaBbc1 = target: CaBbc1
# In short: as §1
# CaBem1-D1 = target: CaBem1-D1
# In short: as §1
# CaBzz1-D1 = target: CaBzz1-D1
# In short: as §1
# CaBzz1-D2 = target: CaBzz1-D2
# In short: as §1
# CaCyk3 = target: CaCyk3
# In short: as §1
# CaFus1 = target: CaFus1
# In short: as §1
# CaHof1 = target: CaHof1
# In short: as §1
# CaHse1 = target: CaHse1
# In short: as §1
# CaLsb1 = target: CaLsb1
# In short: as §1
# CaLsb4 = target: CaLsb4
# In short: as §1
# CaMyo5 = target: CaMyo5
# In short: as §1
# CaNbp2 = target: CaNbp2
# In short: as §1
# CaRvs167 = target: CaRvs167
# In short: as §1
# CaRvs167-3 = target: CaRvs167-3
# In short: as §1
# CaSho1 = target: CaSho1
# In short: as §1
# CaSla1-D1-D2 = target: CaSla1-D1-D2
# In short: as §1
# CaSla1-D3 = target: CaSla1-D3
# In short: as §1
# ScAbp1 = target: ScAbp1
# In short: as §1
# ScBbc1 = target: ScBbc1
# In short: as §1
# ScBem1-D1 = target: ScBem1-D1
# In short: as §1
# ScBzz1-D1 = target: ScBzz1-D1
# In short: as §1
# ScBzz1-D2 = target: ScBzz1-D2
# In short: as §1
# ScCyk3 = target: ScCyk3
# In short: as §1
# ScFus1 = target: ScFus1
# In short: as §1
# ScHof1 = target: ScHof1
# In short: as §1
# ScHse1 = target: ScHse1
# In short: as §1
# ScLsb1 = target: ScLsb1
# In short: as §1
# ScLsb2 = target: ScLsb2
# In short: as §1
# ScLsb3 = target: ScLsb3
# In short: as §1
# ScLsb4 = target: ScLsb4
# In short: as §1
# ScMyo3 = target: ScMyo3
# In short: as §1
# ScMyo5 = target: ScMyo5
# In short: as §1
# ScNbp2 = target: ScNbp2
# In short: as §1
# ScPex13 = target: ScPex13
# In short: as §1
# ScRvs167 = target: ScRvs167
# In short: as §1
# ScSho1 = target: ScSho1
# In short: as §1
# ScSla1-D1-D2 = target: ScSla1-D1-D2
# In short: as §1
# ScSla1-D3 = target: ScSla1-D3
# In short: as §1
# SpAbp1-D1 = target: SpAbp1-D1
# In short: as §1
# SpBbc1 = target: SpBbc1
# In short: as §1
# SpBzz1-D1 = target: SpBzz1-D1
# In short: as §1
# SpBzz1-D2 = target: SpBzz1-D2
# In short: as §1
# SpCyk3 = target: SpCyk3
# In short: as §1
# SpHof1 = target: SpHof1
# In short: as §1
# SpHof1-2 = target: SpHof1-2
# In short: as §1
# SpHof1-3 = target: SpHof1-3
# In short: as §1
# SpHse1 = target: SpHse1
# In short: as §1
# SpLsb1 = target: SpLsb1
# In short: as §1
# SpLsb4 = target: SpLsb4
# In short: as §1
# SpMyo1 = target: SpMyo1
# In short: as §1
# SpNbp2 = target: SpNbp2
# In short: as §1
# SpPex13 = target: SpPex13
# In short: as §1
# SpRvs167 = target: SpRvs167
# In short: as §1
# SpSla1-D1-D2 = target: SpSla1-D1-D2
# In short: as §1
# SpSla1-D3 = target: SpSla1-D3
# In short: as §1
binder,measurement,setting,value
RKQRSIPLSPIVPES,SPOT peptide array binding signal intensity,AgAbp1,7
same,SPOT peptide array binding signal intensity,AgBbc1,17
same,SPOT peptide array binding signal intensity,AgBem1-D1,77
same,SPOT peptide array binding signal intensity,AgBzz1-D1,15.5
same,SPOT peptide array binding signal intensity,AgBzz1-D2,32
same,SPOT peptide array binding signal intensity,AgCyk3,2
same,SPOT peptide array binding signal intensity,AgFus1,104
same,SPOT peptide array binding signal intensity,AgHof1,35.5
same,SPOT peptide array binding signal intensity,AgHse1,375
same,SPOT peptide array binding signal intensity,AgLsb1,1.5
same,SPOT peptide array binding signal intensity,AgLsb4,45.5
same,SPOT peptide array binding signal intensity,AgMyo5,0.25
same,SPOT peptide array binding signal intensity,AgNbp2,59
same,SPOT peptide array binding signal intensity,AgRvs167,3.33
same,SPOT peptide array binding signal intensity,AgSho1,13
same,SPOT peptide array binding signal intensity,AgSla1-D1-D2,≤ 0
same,SPOT peptide array binding signal intensity,AgSla1-D3,3
same,SPOT peptide array binding signal intensity,CaAbp1-D1,236
same,SPOT peptide array binding signal intensity,CaAbp1-D2,98.5
same,SPOT peptide array binding signal intensity,CaBbc1,175
same,SPOT peptide array binding signal intensity,CaBem1-D1,13
same,SPOT peptide array binding signal intensity,CaBzz1-D1,58
same,SPOT peptide array binding signal intensity,CaBzz1-D2,136
same,SPOT peptide array binding signal intensity,CaCyk3,48
same,SPOT peptide array binding signal intensity,CaFus1,368
same,SPOT peptide array binding signal intensity,CaHof1,0.25
same,SPOT peptide array binding signal intensity,CaHse1,12.2
same,SPOT peptide array binding signal intensity,CaLsb1,0.5
same,SPOT peptide array binding signal intensity,CaLsb4,64
same,SPOT peptide array binding signal intensity,CaMyo5,3.5
same,SPOT peptide array binding signal intensity,CaNbp2,297
same,SPOT peptide array binding signal intensity,CaRvs167,5.17
same,SPOT peptide array binding signal intensity,CaRvs167-3,1.25
same,SPOT peptide array binding signal intensity,CaSho1,83
same,SPOT peptide array binding signal intensity,CaSla1-D1-D2,15
same,SPOT peptide array binding signal intensity,CaSla1-D3,≤ 0
same,SPOT peptide array binding signal intensity,ScAbp1,11
same,SPOT peptide array binding signal intensity,ScBbc1,20.2
same,SPOT peptide array binding signal intensity,ScBem1-D1,7
same,SPOT peptide array binding signal intensity,ScBzz1-D1,25.5
same,SPOT peptide array binding signal intensity,ScBzz1-D2,12.5
same,SPOT peptide array binding signal intensity,ScCyk3,37
same,SPOT peptide array binding signal intensity,ScFus1,98
same,SPOT peptide array binding signal intensity,ScHof1,0.5
same,SPOT peptide array binding signal intensity,ScHse1,679
same,SPOT peptide array binding signal intensity,ScLsb1,1.75
same,SPOT peptide array binding signal intensity,ScLsb2,2
same,SPOT peptide array binding signal intensity,ScLsb3,243
same,SPOT peptide array binding signal intensity,ScLsb4,9
same,SPOT peptide array binding signal intensity,ScMyo3,7
same,SPOT peptide array binding signal intensity,ScMyo5,6.25
same,SPOT peptide array binding signal intensity,ScNbp2,142
same,SPOT peptide array binding signal intensity,ScPex13,4.5
same,SPOT peptide array binding signal intensity,ScRvs167,39.7
same,SPOT peptide array binding signal intensity,ScSho1,284
same,SPOT peptide array binding signal intensity,ScSla1-D1-D2,193
same,SPOT peptide array binding signal intensity,ScSla1-D3,57.2
same,SPOT peptide array binding signal intensity,SpAbp1-D1,85
same,SPOT peptide array binding signal intensity,SpBbc1,0.25
same,SPOT peptide array binding signal intensity,SpBzz1-D1,171
same,SPOT peptide array binding signal intensity,SpBzz1-D2,0.5
same,SPOT peptide array binding signal intensity,SpCyk3,1.5
same,SPOT peptide array binding signal intensity,SpHof1,26.8
same,SPOT peptide array binding signal intensity,SpHof1-2,2.25
same,SPOT peptide array binding signal intensity,SpHof1-3,340
same,SPOT peptide array binding signal intensity,SpHse1,293
same,SPOT peptide array binding signal intensity,SpLsb1,2
same,SPOT peptide array binding signal intensity,SpLsb4,25.5
same,SPOT peptide array binding signal intensity,SpMyo1,3
same,SPOT peptide array binding signal intensity,SpNbp2,115
same,SPOT peptide array binding signal intensity,SpPex13,≤ 0
same,SPOT peptide array binding signal intensity,SpRvs167,18.8
same,SPOT peptide array binding signal intensity,SpSla1-D1-D2,≤ 0
same,SPOT peptide array binding signal intensity,SpSla1-D3,1
